Data reported in publication PMC5540273 (PLoS ONE, 2017).

What was measured:
Details in all cases: concentration: 1 μM,replicates: in singlicate; n = 1
[1] = test system: T1, MEK5
T1 construct: gene MAP2K5

[2] = test system: T2, MEK6
T2 construct: gene MAP2K6

[3] = test system: MELK
[4] = test system: MERTK
[5] = test system: MET
[6] = test system: T3, MINK
T3 construct: gene MINK1

[7] = test system: MKK7
[8] = test system: MKNK1
[9] = test system: MKNK2
[10] = test system: T4, MLCK
T4 construct: gene MYLK3

[11] = test system: T5, MLK1
T5 construct: gene MAP3K9

[12] = test system: MLK2
[13] = test system: MLK3
[14] = test system: MRCKA
[15] = test system: T6, MRCKB
T6 construct: gene CDC42BPB

[16] = test system: MST1R
[17] = test system: T7, MST1
T7 construct: gene STK4

[18] = test system: T8, MST2
T8 construct: gene STK3

[19] = test system: T9, MST3
T9 construct: gene STK24

[20] = test system: MST4
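Further: KINOMEscan kinase panel screen.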

Compound	%Inh [1]	%Inh [2]	%Inh [3]	%Inh [4]	%Inh [5]	%Inh [6]	%Inh [7]	%Inh [8]	%Inh [9]	%Inh [10]	%Inh [11]	%Inh [12]	%Inh [13]	%Inh [14]	%Inh [15]	%Inh [16]	%Inh [17]	%Inh [18]	%Inh [19]	%Inh [20]
OCCn1cc(-c2cnc3nnn(Cc4ccc5ncccc5c4)c3n2)cn1	0%	0%	32%	0%	79%	0%	0%	0%	0%	13%	0%	0%	0%	0%	0%	0%	0%	0%	0%	0%
O=C(Nc1cccc(C(F)(F)F)c1)c1cccc(Oc2ccc3nccn3n2)c1	32%	0%	0%	17%	16%	12%	36%	7%	26%	0%	9%	7%	8%	23%	3%	3%	29%	0%	0%	28%
CCNCC(Cc1ccccc1)NC(=O)c1cc(Br)c(-c2ccnc3[nH]ccc23)s1.Cl.Cl (centres unmarked) [GSK1383280]	55%	21%	97.5%	34%	6%	64%	35%	0%	94.3%	17%	0%	6%	0%	64%	98.2%	30%	0%	0%	1%	26%
N#Cc1cccc(C(=O)NC2CCN(c3ccnc(Nc4ccc(F)cc4)n3)C2)c1 (centres unmarked) [GSK1379708]	12%	0%	0%	49%	18%	0%	0%	0%	0%	0%	1%	0%	9%	6%	0%	39%	2%	0%	0%	0%
CC(=O)c1c(-c2ccncc2)[nH]c(-c2ccncc2)c1C [GW493036]	2%	0%	0%	0%	11%	29%	0%	14%	46%	0%	4%	0%	0%	20%	3%	42%	11%	8%	0%	0%
C[C@@H]1CNc2c(sc3ccc4nc(-c5ccc(O)cc5)ccc4c23)C(=O)N1	67%	13%	0%	62%	92.7%	61%	0%	27%	34%	52%	0%	9%	0%	0%	0%	23%	0%	42%	25%	0%
CC(C)S(=O)(=O)N1CCN(Cc2ccc3c(c2)nc(NC(=O)c2ccsc2)n3C[C@H](O)c2ccccc2)CC1 [GW635815]	91.9%	0%	28%	83%	20%	60%	0%	7%	0%	0%	90.6%	43%	79%	0%	16%	36%	5%	0%	1%	0%
COc1cccc(C2=C(Nc3cccc(Cl)c3)C(=O)NC2=O)c1 [SB-341556]	38%	0%	0%	0%	0%	0%	10%	0%	27%	0%	0%	16%	0%	0%	0%	0%	100%	22%	0%	0%
CC(C)c1nc(-c2cccc(NS(=O)(=O)c3ccccc3)c2)c(-c2ccnc(Nc3ccc4c(c3)CN(C)CC4)n2)s1 [GSK1649598]	99.1%	26%	65%	42%	23%	95.1%	1%	0%	81%	0%	18%	0%	22%	7%	0%	41%	67%	26%	82%	82%
Cn1ccc2ncnc(Oc3ccc(NC(=O)Nc4cccc(C(F)(F)F)c4)c(Cl)c3)c21	30%	30%	0%	85%	17%	4%	32%	16%	19%	12%	53%	12%	2%	3%	21%	33%	16%	24%	18%	0%
